Results filed as inconclusive are left out. Entries that show only a call come without a potency. Activity calls are given as the source filed them. The call rests on the fitted dose curve; in most records, active means well fitted inhibition curve with a large enough effect; inconclusive means small, poorly fitted or top-dose-only effect, or effect the other way; inactive means flat fitted curve, though single readings scatter.
Potency means the concentration at half of the fitted maximal effect.

In this experiment the target is Ubiquitin carboxyl-terminal hydrolase 2 (Homo sapiens) (UniProt O75604). The experiment in a line: Ub-rhodamine 110 based assay for inhibitors Ubiquitin-specific Protease USP2a. Further: nearly all actives have a fitted effect of over 50% in size. To be noted: USP2a Ub-rhodamine110 cleavage, fluorescence; series mostly up to 38.3 µM. In a few lines: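 Kinetic fluorescence (485/531 nm) read each minute over 7 min after adding Ub-Rhod110 (150 nM final) to USP2a (5 nM final). The enzyme had 30 min RT exposure to compounds beforehand in Tris pH 8.0 buffer with CaCl2, CHAPS and beta-ME.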
Chain of Ubiquitin carboxyl-terminal hydrolase 2 (Homo sapiens) (O75604 whole entry, looked up): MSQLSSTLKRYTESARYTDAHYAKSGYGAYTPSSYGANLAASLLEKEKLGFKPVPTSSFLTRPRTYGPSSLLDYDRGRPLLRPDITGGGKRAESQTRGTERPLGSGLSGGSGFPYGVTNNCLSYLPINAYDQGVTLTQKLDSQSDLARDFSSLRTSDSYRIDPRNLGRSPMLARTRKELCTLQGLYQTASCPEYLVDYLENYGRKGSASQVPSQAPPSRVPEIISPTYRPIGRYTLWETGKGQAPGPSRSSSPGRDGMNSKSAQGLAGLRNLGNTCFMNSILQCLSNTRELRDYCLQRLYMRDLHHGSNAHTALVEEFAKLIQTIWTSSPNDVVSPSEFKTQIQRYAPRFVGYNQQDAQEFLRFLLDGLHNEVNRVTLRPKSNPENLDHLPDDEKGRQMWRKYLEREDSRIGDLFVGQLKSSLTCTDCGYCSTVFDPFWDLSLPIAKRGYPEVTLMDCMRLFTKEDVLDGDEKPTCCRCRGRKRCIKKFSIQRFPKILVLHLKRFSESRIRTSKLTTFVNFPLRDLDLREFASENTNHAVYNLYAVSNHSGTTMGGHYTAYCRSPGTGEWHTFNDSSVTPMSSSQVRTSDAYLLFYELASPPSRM
For `Cn1c(=O)c2c(nc(CN3CCN(C(=O)c4ccco4)CC3)n2CCCc2ccccc2)n(C)c1=O`, the Potency entry was “inactive”.

`O=C(N/N=C/C=C/c1ccccc1)c1ccncc1`: the Potency entry is “inactive”.

For the compound `COCCn1c(CN(Cc2ccccc2)Cc2ccccc2)nc2c1c(=O)n(C)c(=O)n2C`, the Potency result is “inactive”.

Turning to `N#C/C(=C(/O)CSc1nnc(Cc2cccs2)n1C1CCCCC1)c1nc2ccccc2[nH]1`, the Potency was 7.08 µM (active).

As to `O=C1c2ccccc2C(=O)N1CCCCn1c(=O)oc2ccccc21`, the Potency entry is “inactive”.

Consider `Cc1ccc(S(=O)(=O)N2[C@@H](c3ccc(C(C)(C)C)cc3)C(C(=O)O)=CC[C@H]2c2cccc(Cl)c2)cc1`, for which the Potency is 5.62 µM (active).

With `Cc1ccc(C(=O)c2coc3c2C(=O)C(=O)c2ccccc2-3)cc1`, the Potency result is “inactive”.

`Cc1cc(NC(=O)CN2C(=O)NC3(CCCCC3C)C2=O)no1` (stereo not given): the Potency result is “inactive”.

As for `COc1ccc(Cl)cc1S(=O)(=O)Nc1cccc(C(=O)O)c1`, the Potency entry was “inactive”.

Turning to `CC(C)Oc1ccc(C(=O)Nc2ccc(N3CCCC3)cc2)cc1`, the Potency is 10 µM (active).

For the compound `Cc1ccc(C(C(=O)NC2CCCC2)N2CCc3ccccc32)cc1` (stereo not given), the Potency result was “inactive”.

Regarding `Cc1c(NC(=O)C2CCCN2S(=O)(=O)c2ccc(Cl)cc2)c(=O)n(-c2ccccc2)n1C` (stereo not given), the Potency entry is “inactive”.

In the case of `O=C(CSc1nccc(=O)[nH]1)N1N=C2/C(=C/c3ccco3)CCCC2C1c1ccco1` (stereo not given), the Potency is 10 µM (active).

For `CNc1cccccc1=S`, the Potency was 10 µM (active).

As for `Cc1cc(NS(=O)(=O)c2ccc(Nc3nc(-c4ccc(C)c(C)c4)cs3)cc2)no1`, the Potency was 10 µM (active).

In the case of `O=C(Nc1nc(-c2ccco2)c(-c2ccco2)s1)C1CC(=O)N(c2ccc3c(c2)OCCO3)C1` (stereo not given), the Potency is 2.51 µM (active).

In the case of `C=CCn1c(N)c(C(=O)NCc2cccnc2)sc1=S`, the Potency entry is “inactive”.

Regarding `O=C(O)CC1(CC(=O)Nc2ccc3ccccc3c2)CCCCC1`, the Potency entry is “inactive”.

As for `Cc1ccc(-c2c(C)n([O-])c3c([n+]2=O)CCC3)o1`, the Potency result was “inactive”.

With `Cc1ccc(S(=O)(=O)Nc2ccccc2-c2ccccc2NS(=O)(=O)c2ccc(C)cc2)cc1`, the Potency was 8.91 µM (active).

As to `O=C(N/C(=C/c1cccnc1)C(=O)N1CCOCC1)c1ccco1`, the Potency result was “inactive”.

In the case of `O=C(COc1ccccc1)Nc1nnc(-c2ccc(Cl)s2)o1`, the Potency entry is “inactive”.

Take `CCOC(=O)N1CCN(CC(=O)n2c(C)c(C)c3ccccc32)CC1`: the Potency entry was “inactive”.

Consider `Cc1ccc(O)c(CC(C)C)n1`, for which the Potency result is “inactive”.

For `COc1cc2c(C(=O)N3CCN(c4cccc(Cl)c4)CC3)cn(CC(C)C)c(=O)c2cc1OC`, the Potency result was “inactive”.

Turning to `COc1ccccc1C(=O)n1nc(-c2cccnc2)nc1NCc1ccccc1`, the Potency result was “inactive”.

As for `Cc1cc(NC(=O)COC(=O)CCCOc2ccc(Cl)cc2C)no1`, the Potency entry was “inactive”.

Consider `NC(=O)c1ncc(C(F)(F)F)cc1Oc1cccc(F)c1`, for which the Potency entry was “inactive”.

With `C=CC#CC[N+]1(CC#Cc2ccccc2)CCOCC1`, the Potency result is “inactive”.

Consider `COCCn1c(SCC(=O)Nc2cc(C)on2)nnc1-c1ccccc1`, for which the Potency entry is “inactive”.

Take `FC(F)(F)C1=Nc2cccc3cccc(c23)N1`: the Potency result is “inactive”.

For `CC1Cc2ccccc2N1C(=O)Cn1c(=O)oc2cc(S(=O)(=O)NC3CCCC3)ccc21` (stereo not given), the Potency entry is “inactive”.

Take `Cc1ccc(C2=[N+]([O-])C(C)N(O)C2(C)C)o1` (stereo not given): the Potency entry was “inactive”.

For `COc1ccc(OC)c(Nc2ccc(Nc3cc(OC)ccc3OC)nn2)c1`, the Potency entry is “inactive”.

On to `Cc1ccc(-c2nc(N/N=C/c3ccncc3)c3ccccc3n2)cc1`, for which the Potency was 11.2 µM (active).

`COc1cccc(NC(=O)c2ccccc2-c2nc(-c3cccc(C)c3)no2)c1`: the Potency entry is “inactive”.

Regarding `COc1ccc(NC(=O)C2CC(=O)OC2c2ccccc2)cc1` (stereo not given), the Potency result was “inactive”.

`O=C(NC1CCCCC1)C(c1ccco1)N(Cc1ccco1)C(=O)c1ccco1` (stereo not given): the Potency result is “inactive”.

Regarding `O=C(CN1CCC(O)CC1)N1c2ccccc2C=Cc2ccccc21`, the Potency result was “inactive”.

Turning to `COc1cc(C(O)P(=O)(OC(C)C)c2ccc(N(C)C)cc2)cc(OC)c1OC` (stereo not given), the Potency entry was “inactive”.
